{"source": "paper PMC12136788", "binders": {"B1": {"name": "chr12:73045124:73045125:+_ENSMUSG00000034574_ENSMUST00000085299|mus_mus|FALSE|FALSE (ssRNA)", "RNA": "GGGAGUUCUACAGUCCGACGAUCGCCUUGAGAGUUGUUCAUUAGUGCCUUUAUACAGCCAAUGAGGGAGGUGUGUAUCCGAGACUCAGAGGUCUCAUAGUCCAUGGUCUUCAGAAAGUUGAGAAUACAUGACAGGCCAUCCAACAACAGAGGAUUGAGCAUCA"}, "B2": {"name": "chr16:57473197:57473198:-_ENSG00000005194_ENST00000569370|hu_hu|motif|central (ssRNA)", "RNA": "GGGAGUUCUACAGUCCGACGAUCGAUCCGGGCGAUUUCAGCCAAAAUCUCAGCACUGUGCAGAGUGGUGCUUCCUGGGACGGAACCUGACAAAAUAAUGUCAAAGCUGGAUUCUUUGUGGGCAGAUUGCAACAGCUGCUUGAUCAACAGAGGAUUGAGCAUCA"}, "B3": {"name": "chrX:114877694:114877695:+_ENSG00000102024_ENST00000355899|hu_hu|FALSE|FALSE (ssRNA)", "RNA": "GGGAGUUCUACAGUCCGACGAUCGUUGAGUUUGGGGUUUCCACUGACAACAUCAGCAGGGGUAACAAACUGUCUGCAACCUAAUUUAUCUGCUUGUUGAAGCAUACUCUCAGCUCUCUUCAAAUCAUCUGUUUCAUUGAAACCCAACAGAGGAUUGAGCAUCA"}, "B4": {"name": "31603315_31603435_826_3pUTR_ENSMUSG00000024261_ENSMUST00000025110|mouse|control|control (ssRNA)", "RNA": "GGGAGUUCUACAGUCCGACGAUCUUCCUGAGCACUCUGGUCUUCACUCUGUGCUUCUUCUCUGGUAAGAUUGUCAUUUUGAUGUACGGGUCAGAGGUCAUGGAUUGCUCGUCCAUGGCUGGUAAGCCCUGGGCUUCCUUGAUGCAACAGAGGAUUGAGCAUCA"}, "B5": {"name": "171883182_171886102_1035_3pUTR_ENSMUSG00000026675_ENSMUST00000027989|mouse|control|control (ssRNA)", "RNA": "GGGAGUUCUACAGUCCGACGAUCUUCUGAACGGUGGUCCUGACACGCUUUUCCAGCUCCAGUAAGACCUCAUAGAAUUUUUCAGCAGUGUCUUCAUCUAUGUCCAUCUUUUGGCCCGUGACGUAAUUAGUCCCAAAUCCCGAGCAACAGAGGAUUGAGCAUCA"}, "B6": {"name": "82050892_82051012_2182_ncRNA_ENSMUSG00000021134_ENSMUST00000153056|mouse|control|control (ssRNA)", "RNA": "GGGAGUUCUACAGUCCGACGAUCUUGUUUUGUUUUUUAAAAAAAGGCCCCCAGGGCAAGUUAUUUACAGUUUAAUUGCCACUGUCAACUGAUCUGGACCUGGACCGGGAUCGGGACCUCUGGCGAUCCACAGAUGCUGGAGAUCAACAGAGGAUUGAGCAUCA"}, "B7": {"name": "chr18:35731629:35731630:+_ENSMUSG00000037236_ENSMUST00000166793|mus_mus|motif|central (ssRNA)", "RNA": "GGGAGUUCUACAGUCCGACGAUCUUAUAGAUCAAAAAAAAAAAAAAAAGUUUUAAAAGAUGGCCAAAAAGAAAGCUCAAGCGGGAAAGCUAGGUUAACUUUGCUUCAAAAAUGGUAACGCCAAGAAAAAGGAUCAAUAAGGACCAACAGAGGAUUGAGCAUCA"}, "B8": {"name": "chr1:23636438:23636439:-_ENSG00000125944_ENST00000302271|hu_mus|FALSE|FALSE (ssRNA)", "RNA": "GGGAGUUCUACAGUCCGACGAUCUUUUGUAGGGCAGAUUUCAAAAAGGUGUGGUUAUAACAAUUUAAAAACACAGUUAACCUGCUUCUAGGAAUGCAAAACAUACAGUCAUAGGUUAUCUUCAAUACAAGGAAACUUAAGUCUCAACAGAGGAUUGAGCAUCA"}, "B9": {"name": "chr13:59234359:59234360:+_ENSMUSG00000055254_ENSMUST00000079828|mus_mus|FALSE|FALSE (ssRNA)", "RNA": "GGGAGUUCUACAGUCCGACGAUCUAUGUAAAAAAUUGUUUUUGCUUUAUGUUGGUGAUGAAUGGACCAAAAGUUGAUAGAUAGAUAGAUAAAUAAAUAAAUAAAUAAAUAAAUACACAAAUAAAUAACGCCGAAGGGAAAGAACAACAGAGGAUUGAGCAUCA"}, "B10": {"name": "151522442_151522562_447_CDS_ENSMUSG00000034021_ENSMUST00000016569|mouse|control|control (ssRNA)", "RNA": "GGGAGUUCUACAGUCCGACGAUCAUAAAUCCUGAAAAUAUCAGCAAGGCAGCAAGCCACCAGUAAACGAACAUCUUUAUCAGGAUGCUUGAGGAAGAAGUCAGAAGCAAGAUGUAAAGCUAGGUUUAGAUAAAGUUCCUUUUCCAACAGAGGAUUGAGCAUCA"}, "B11": {"name": "chr16:94651144:94651145:+_ENSMUSG00000040785_ENSMUST00000117648|mus_hu|mus_mus_mus_hu_True|58_98 (ssRNA)", "RNA": "GGGAGUUCUACAGUCCGACGAUCAUUUUCUUGAAUCAAGUGACCGAUAACAUAGUCCACUGCUUCAUUUAGAAAAUUUUUGCUAGAAAAACAGGUUGUAUAGUCUUCUGUGCUCAAAACUUUCCAAGAAAGCAAUUCUUUGAGCAACAGAGGAUUGAGCAUCA"}, "B12": {"name": "chr2:115689334:115689335:-_ENSMUSG00000027210_ENSMUST00000074285|mus_hu|FALSE|FALSE (ssRNA)", "RNA": "GGGAGUUCUACAGUCCGACGAUCCUCUUUGAAGAAGAGUCCCCCAAAAAUAAUAAUAAGAAUUGGCUUAUGAAGCACGAACUAUAAAGAUCUGUUUGAAACUAAAGGACACAUUUAUGGAGGAACAAAGGCCGGGCAUGAAAACAACAGAGGAUUGAGCAUCA"}, "B13": {"name": "chr18:35731629:35731630:+_ENSMUSG00000037236_ENSMUST00000166793|mus_mus|FALSE|FALSE (ssRNA)", "RNA": "B7 RNA with G82U, G83A"}, "B14": {"name": "chr14:54894545:54894546:-_ENSG00000100528_ENST00000216416|hu_hu|FALSE|FALSE (ssRNA)", "RNA": "GGGAGUUCUACAGUCCGACGAUCCAUUUGGUGGCUUUUUGCAUGCACUUAACUGGACCAAUUCUUCUGUGUGUUGUUCUAAGAGCUCACCAAAACAUAGAUCAUGCCAUAUAGGUAGUAAAAAAAUGCUAGAAGAUAAAAAGCCAACAGAGGAUUGAGCAUCA"}, "B15": {"name": "chr13:100200628:100200629:-_ENSMUSG00000052727_ENSMUST00000064762|perfect_dup|FALSE|FALSE (ssRNA)", "RNA": "GGGAGUUCUACAGUCCGACGAUCGUCACCAGGUGUCUUCCCUCCACUGUCCUUCUCCAGGCCAGGUGUGGACAAAUCUCUAUUCAAGGCUAGAUGGUGUUGCAUUGUAUCGAAUAACACUGAGGCACGGAAGCCAUAGGGCUCCAACAGAGGAUUGAGCAUCA"}, "B16": {"name": "chr14:78183846:78183847:+_ENSG00000119705_ENST00000557342|hu_hu|hu_hu_hu_mus_False|78_88 (ssRNA)", "RNA": "GGGAGUUCUACAGUCCGACGAUCUCUCAGAAAUCUUUCUUCAUCAGCAUCAUCAGAUGUUUGCGGAGCCUUUGCUCUUUGAGCUUGAACGUGGAUCUAUGGGAGGGAAAGCACUGUCAGAAAAGGUAAUUUUUUUUUUAAAGACAACAGAGGAUUGAGCAUCA"}, "B17": {"name": "chr18:35731629:35731630:+_ENSMUSG00000037236_ENSMUST00000166793|mus_hu|FALSE|FALSE (ssRNA)", "RNA": "GGGAGUUCUACAGUCCGACGAUCUAUUUUAUAGAUUAAAAAAAAAAAUUUUUUUAAAGACGGCCAAAAAGAAAGCUCAAACUAGAAAGCUAGGUUAACUUUGCUUCAAAAAUGGUAACGCCAAGAAAAAGGAUCAAUAAGGACCAACAGAGGAUUGAGCAUCA"}, "B18": {"name": "chr1:66485654:66485655:+_ENSMUSG00000015222_ENSMUST00000024639|mus_hu|FALSE|FALSE (ssRNA)", "RNA": "GGGAGUUCUACAGUCCGACGAUCUUUUUAAAUAGAAAAUUGUAACAAUUACUACAGUUUGGGGAUGAGAUUAUUUAUUUUAUGGUUUAUAAAGAAUGAAUAUAACAACUGCUCAGAGCCCACUCCUGCCAAGAGCUCAUGCCUCAACAGAGGAUUGAGCAUCA"}, "B19": {"name": "chr7:127875444:127875445:+_ENSMUSG00000046096_ENSMUST00000060175|mus_hu|FALSE|FALSE (ssRNA)", "RNA": "GGGAGUUCUACAGUCCGACGAUCAAAGGCAUAUAACAUAUAAAGAAAAUAUUGUAUUGCUCAGGUUUUGGUAAAGAUGUAUUAAUAAUGCUUACAGAUAAAAAUAAUGAAAUUAGUGUUGUAAAUAGCCAAAAUAGCCAGAUACAACAGAGGAUUGAGCAUCA"}, "B20": {"name": "chr18:35731629:35731630:+_ENSMUSG00000037236_ENSMUST00000166793|mus_hu|motif|central (ssRNA)", "RNA": "B17 RNA with U82G, A83G"}, "B21": {"name": "chr18:51681570:51681571:-_ENSG00000134046_ENST00000256429|hu_hu|FALSE|FALSE (ssRNA)", "RNA": "GGGAGUUCUACAGUCCGACGAUCGAUAUAUACAUCAAAAAUACAUCUAAAAAGGCAUUGGUUAGUGCUAUUAAAAAGCUCUAUGUGCUCGGGUACAUUUUUUUUCUUACAGGCAAAAGCCAGUGGAAACAUUUUUGUUCAAUUCAACAGAGGAUUGAGCAUCA"}, "B22": {"name": "chr9:74904954:74904955:+_ENSMUSG00000007656_ENSMUST00000169492|mus_hu|FALSE|FALSE (ssRNA)", "RNA": "GGGAGUUCUACAGUCCGACGAUCCCAAAAGGUAAAUACAGAAGAAAUCAAUACAAUAGAGAUUAUAUUAAAUAAGAGUAACAUACAAAGCUAUAAUUAAGAUGAAGUAAUGAAAGCCAAAACAUUAAAAUUUUAAAACUUGCUCAACAGAGGAUUGAGCAUCA"}}, "note": "Positions count from the first letter of the chain named. The full ranking holds about 24,000 sequences; the median of “enrichment r” is about 0.99, and the highest 2% start at about 3.7. The sample holds the highest values, similar sequences and a random draw of the others, so the mix is not that of the screen."}
{"target": "T1, UNK ZnF1-3 (human, UniProt Q9C0B0 31-174)", "T1 sequence": "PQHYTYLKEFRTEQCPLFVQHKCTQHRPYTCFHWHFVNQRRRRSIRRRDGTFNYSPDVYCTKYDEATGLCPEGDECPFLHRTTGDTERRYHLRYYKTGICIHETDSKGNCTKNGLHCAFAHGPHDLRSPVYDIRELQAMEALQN", "assay": "nsRBNS (natural sequence RNA bind-n-seq); RBNS binding buffer (assumed for nsRBNS): 25 mM Tris pH 7.5, 150 mM KCl, 3 mM MgCl2, 0.01% Triton X-100, 500 ug/ml BSA, 20 U/ml SUPERase-In, 4 C; UNK is unkempt and MSI1 is Musashi-1; names of the RNAs are library labels; protein concentration not given here; high values mean tight binding", "units": {"binding signal": "enrichment R"}}
{"binder": "B1", "binding signal": 0.851}
{"binder": "B2", "binding signal": 1.32}
{"binder": "B3", "binding signal": 0.755}
{"binder": "B4", "binding signal": 0.411}
{"binder": "B5", "binding signal": 0.753}
{"binder": "B6", "binding signal": 1.31}
{"binder": "B7", "binding signal": 8.04}
{"binder": "B8", "binding signal": 1.23}
{"binder": "B9", "binding signal": 5.23}
{"binder": "B10", "binding signal": 1.36}
{"binder": "B11", "binding signal": 0.331}
{"binder": "B12", "binding signal": 2.27}
{"binder": "B13", "binding signal": 7.98}
{"binder": "B14", "binding signal": 1.24}
{"binder": "B15", "binding signal": 1.14}
{"binder": "B16", "binding signal": 1.96}
{"binder": "B17", "binding signal": 4.65}
{"binder": "B18", "binding signal": 3.6}
{"binder": "B19", "binding signal": 5.6}
{"binder": "B20", "binding signal": 5.52}
{"binder": "B21", "binding signal": 0.982}
{"binder": "B22", "binding signal": 3.69}
